Test results published in PubChem BioAssay.
Values without a mark were called inactive. How the calls were made is not given here.

target: Pantothenate synthetase (Mycobacterium tuberculosis (strain ATCC 25618 / H37Rv)) (UniProt P9WIL5); assay: Coupled enzyme confirmation of inhibitors against recombinant Mtb PanC (AID 375); details: coupled enzyme assay; at 10 µM, active compounds read high;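 further: 0% = full reaction with vehicle and 100% = no enzyme background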
Sequence (P9WIL5 whole entry, looked up): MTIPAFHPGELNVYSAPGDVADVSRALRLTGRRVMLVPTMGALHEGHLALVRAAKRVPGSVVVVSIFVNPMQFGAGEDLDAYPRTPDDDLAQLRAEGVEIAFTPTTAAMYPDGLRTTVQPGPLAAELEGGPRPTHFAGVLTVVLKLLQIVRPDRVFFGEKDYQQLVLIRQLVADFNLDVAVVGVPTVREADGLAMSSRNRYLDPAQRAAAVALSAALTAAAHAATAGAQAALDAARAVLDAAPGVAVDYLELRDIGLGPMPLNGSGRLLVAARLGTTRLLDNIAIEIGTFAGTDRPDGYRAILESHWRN

Row | Compound | inhibition
1 | CCOCCn1cnc2sc(C(=O)Nc3nc(C)c(C(=O)OCC)s3)c(C)c2c1=O | 13%
2 | Cn1nnnc1SCC1=C(C(=O)O)N2C(=O)[C@@H](NC(=O)[C@H](O)c3ccccc3)[C@H]2SC1 | 0%
3 | COc1ccc(NS(=O)(=O)c2ccc(N)cc2)nn1 | 1%
4 | CCCc1[nH]nc2c1C(c1cn[nH]c1-c1ccc(F)cc1)C(C#N)=C(N)O2 (stereo not given) | 10%
5 | c1ccc(Cc2nnc3n2CCCCC3)cc1 | 6%
6 | CC1Cc2cc(/C(O)=C3/C(=O)C(=O)N(CCN4CCOCC4)C3c3cccc(O)c3)ccc2O1 (stereo not given) | 6%
7 | ON=C1/C(=N\O)CC2(C/C1=N/O)OCCO2 | 0%
8 | Cc1cc(C(F)F)n2ncc(C(=O)NC3CCCCCC3)c2n1 | 0%
9 | CC1=C(C(N)=O)C(c2ccccn2)n2nc(SCc3ccccc3)nc2N1 (stereo not given) | 0%
10 | CCOC(=O)c1[nH]cc(-c2ccccc2)c1N1CCOCC1 | 0%
11 | CCn1c2ccccc2c2cc(N)ccc21 | 0%
12 | CN1CCN(C2=Nc3ccccc3Oc3ccc(Cl)cc32)CC1 | 4%
13 | O=C(CSc1nnc(Cc2cc(=O)[nH]c(=O)[nH]2)n1-c1ccccc1)NCC1CCCO1 (stereo not given) | 0%
14 | COc1cccc(C2C(C(=O)c3cccs3)=C(O)C(=O)N2CCCn2ccnc2)c1OC (stereo not given) | 0%
15 | COc1cccc(OCc2nnc(SCC(=O)OCc3ccccc3)o2)c1 | 0%
16 | COc1ccccc1NC(=O)N(Cc1ccco1)Cc1cc2c(C)ccc(C)c2[nH]c1=O | 0%
17 | Cc1nc(C)n(C(C)CC(=O)O)n1 (stereo not given) | 0%
18 | COc1ccc(C2C3=C(CCCC3=O)Nc3nc(SCc4ccccc4)nn32)cc1OC (stereo not given) | 0%
19 | O=S1(=O)CCC(N=Cc2cc(Br)ccc2O)C1 (stereo not given) | 0%
20 | CC(=O)Nc1ccccc1-c1nc2ccc(C(=O)N3CCN(c4ccccc4)CC3)cc2[nH]c1=O | 7%

Row | Compound | inhibition
21 | CCSc1cc(C2C(C(=O)OC)=C(C)NC3=C2C(=O)CCC3)c(C)o1 (stereo not given) | 0%
22 | CCCCCC1CC(CC#CCN2CCOCC2)C(=O)O1 (stereo not given) | 7%
23 | Cc1ccc(-c2cc(C(F)F)nc(N3CCC(C)CC3)n2)cc1 | 6%
24 | Cc1ccccc1CN1CCN(CC(=O)NCc2ccco2)C1=O | 0%
25 | CC(C)(C)SCCNC(=O)COc1ccccc1 | 3%
26 | Cc1cccc(NS(=O)(=O)c2cc(C(=O)OCC(=O)Nc3cc(C)on3)ccc2C)c1 | 0%
27 | CC1=Nn2c(nnc2-c2cc(-c3ccccc3)n[nH]2)SC1 | 0%
28 | Cc1ccc(-c2noc(C3CCCN(C(=O)c4ccccc4)C3)n2)o1 (stereo not given) | 0%
29 | CCCC(C)c1nnc(NC(=O)C2CCCO2)s1 (stereo not given) | 0%
30 | Cc1ccc(S(=O)(=O)N2CCC(C(=O)N3CCN(Cc4ccccc4)CC3)CC2)cc1 | 0%
31 | CCOc1ncccc1C(=O)OCC(=O)Nc1ncc(C(F)(F)F)cc1Cl | 1%
32 | O=C(NCCOC(=O)C1COc2ccccc2O1)C1COc2ccccc2O1 (stereo not given) | 0%
33 | CCOc1ccc(N2CC(C(=O)Nc3cccc(C)c3C)CC2=O)cc1 (stereo not given) | 0%
34 | COc1ccc(C)cc1S(=O)(=O)N1CCN(Cc2ccccc2)CC1 | 11%
35 | CCOC(=O)C1CCCN(C(=O)CNS(=O)(=O)c2ccc(Br)s2)C1 (stereo not given) | 8%
36 | COc1ccc(NC(=O)CCCN2C(=O)C3C4C=CC(C4)C3C2=O)c(OC)c1 (stereo not given) | 2%
37 | CC(=O)OCC(=O)[C@@]1(O)CC[C@H]2[C@@H]3CCC4=CC(=O)CC[C@]4(C)[C@H]3C(=O)C[C@@]21C | 0%
38 | Cc1c(NS(=O)(=O)c2ccc3c(c2)n(C)c(=O)n3C)c(=O)n(-c2ccccc2)n1C | 2%
39 | COC(=O)CSc1nnc(CSc2nc(C)cc(C)n2)n1Cc1ccco1 | 0%
40 | Cn1nnnc1SCC(=O)NCc1ccco1 | 5%
